About 3,200 (25%) of roughly 13,000 compounds showed an effect of 50% or more. Some of the results follow.
System: P. falciparum stage V gametocytes
Set-up: BacTiter-Glo ATP luminescence viability of purified stage V gametocytes in 384-well plates, per cent inhibition versus DMSO
Details: 48 h, 5 µM; inhibitor

| Structure (SMILES) | % Inhibition |
| --- | --- |
| O=C(/C=C/c1ccc(Cl)c(Cl)c1)NCCCCCN1CCC(NC(=O)Nc2ccc(F)cc2F)CC1 [TCMDC-135712] | 11.66% |
| Cc1cccc2nc(-c3ccc(-c4ccc(CN5CCC(CCN6CCCCC6)CC5)cc4)cc3)[nH]c12 [TCMDC-133929] | 114% |
| COc1ccc(NC(=O)c2c(NC(=O)c3cccs3)sc3c2CCCC3)cc1 [TCMDC-125745] | -21.48% |
| O=C(/C=C/c1ccc(Cl)cc1)Nc1ccc2nc(CN3CCCC3)ccc2c1 [TCMDC-135629] | -22.56% |
| N=C(NCCCCC1CCCCC1)c1cccc(C(=N)NCCCCC2CCCCC2)n1 [TCMDC-137452] | 115.6% |
| CC(C)(C)c1ccc(CNC(=O)c2ccc(-c3nc4ccc(C(C)(C)C)cc4[nH]3)cc2)cc1 [TCMDC-140455] | 76.42% |
| CN(C(=O)c1cc2c(-c3cncnc3)cccc2[nH]1)c1ccccc1 [TCMDC-134637] | 36.22% |
| Cc1nc(N)nc(N)c1Oc1cccc(Cl)c1 [TCMDC-137376] | -5.588% |
| O=C(NC1CCCc2ccccc21)[C@@H]1CCCN1C(=O)c1ccc(O)c(-c2ccc(Cl)c(Cl)c2)c1 (stereo partly drawn) [TCMDC-140867] | 31.83% |
| CC1(C)CC(NC(=O)NC2CCN(Cc3ccccc3)CC2)CC(C)(CNC(=O)NC2CCN(Cc3ccccc3)CC2)C1 (stereo not drawn) [TCMDC-139018] | 101.1% |
| CC1(C)N=C(N)N=C(N)N1OCc1cc2ccccc2cc1CON1C(N)=NC(N)=NC1(C)C [TCMDC-131627] | 15.22% |
| CNC(=O)c1ccc(/C=C/C(=O)N2CCc3ccc(-c4ccccc4)cc3C2c2cccc(C(F)(F)F)c2)cc1 (stereo not drawn) [TCMDC-138253] | -22.09% |
| COc1ccc(CCN(C)CCc2ccc(NC(=O)c3cccc4c(=O)c5ccccc5sc34)cc2)cc1 [TCMDC-131965] | 45.76% |
| CCC(CC(C)C(=O)O)=C(c1ccccc1)c1ccccc1 (stereo not drawn) [TCMDC-131707] | -2.137% |
| Cc1cc(F)ccc1-c1nc(N(C)CCN(C)C(=O)N(C)c2ccccc2)nc2c1ccc(=O)n2-c1c(F)cccc1F [TCMDC-141720] | 17.64% |
| O=C(Nc1nc2ccc(Cl)cc2s1)c1csnn1 [TCMDC-125073] | -15.98% |
| Brc1cc2c(cc1C=NNc1nc(Nc3ccccc3)nc(Nc3ccccc3)n1)OCO2 [TCMDC-124195] | 14.96% |
| Cc1cc(NCC2CCN(CC3CCCCC3)C2)nc(Nc2ccc(Br)cc2)n1 (stereo not drawn) [TCMDC-137024] | -11.33% |
| O=C(Nc1ccc(-c2nc3ccccc3[nH]2)cc1)C1CCCN(CC2CC2)C1 (stereo not drawn) [TCMDC-124656] | -0.844% |
| Cl.Nc1nc(Nc2ccc(Cl)cc2)nc2ccccc12 [TCMDC-124354] | 6.388% |

| Structure (SMILES) | % Inhibition |
| --- | --- |
| c1ccc(C(OCCC2CCN(Cc3cccc4cccnc34)CC2)c2ccccc2)cc1 [TCMDC-136047] | -51.83% |
| COc1ccc(C(=O)c2ccc3[nH]cc(C4=CCN(C)CC4)c3c2)cc1 [TCMDC-137276] | -3.804% |
| NC(=O)c1cccc(C(=O)Nc2cccc(-c3csc(-c4nc5ccccc5[nH]4)c3)c2)c1 [TCMDC-132399] | -9.606% |
| Cc1ccc(Cc2cccc3nc(N)nc(N)c23)cc1 [TCMDC-137730] | -6.399% |
| C=C[C@H]1CN2CC[C@H]1C[C@H]2[C@H](OS(=O)(=O)O)c1ccnc2ccccc12 [TCMDC-138341] | 14.93% |
| Cc1ccc(NC(=O)c2ccc(N3CCC(c4ccccc4C)CC3)nc2)cc1 [TCMDC-134594] | 8.038% |
| COc1cc(Nc2nc(N)n(C(=O)c3ccc4c(c3)OCO4)n2)cc(OC)c1OC [TCMDC-136737] | -65.07% |
| CCNc1cc(C(=O)N[C@@H](Cc2ccccc2)[C@H](O)CNCc2cc(OC)cc(OC)c2)cc(N2CCCC2=O)c1 [TCMDC-134572] | -8.682% |
| Cc1cc(NCCc2ccccc2)nc(NC(=NCC(=O)OC(C)(C)C)Nc2ccc(C(F)(F)F)cc2)n1 [TCMDC-138520] | -13.38% |
| Cc1cc(NC(=O)c2cccs2)ccc1OC1CCN(Cc2ccc(F)cc2)C1 (stereo not drawn) [TCMDC-133754] | 20.26% |
| CCC(NC(=O)c1ccccc1NC(=O)c1ccc(C)cc1)C(=O)OC (stereo not drawn) [TCMDC-124179] | 51.66% |
| O=C(NCCNc1ccnc(Nc2ccc(F)cc2)n1)Nc1ccccc1F [TCMDC-133640] | -0.7257% |
| Oc1c(C(Nc2ccccn2)c2ccco2)cc(Cl)c2cccnc12 (stereo not drawn) [TCMDC-125324] | 60.61% |
| N#Cc1ccc(-c2ccc(C(=O)NCCCCN3CCC(c4nc5ccccc5[nH]4)CC3)cc2)cc1 [TCMDC-133362] | 24.39% |
| Cc1nc(N)nc(N)c1OCCCCCCOc1ccccc1 [TCMDC-131354] | -4.555% |
| Nc1nc(N)c2c(ccc3c2ccn3CCCF)n1 [TCMDC-138623] | 32.47% |
| CN1CCC(C(=O)Nc2cccc(-c3cccc(-c4nc5ccc(F)cc5[nH]4)c3)c2)CC1 [TCMDC-132181] | 91.35% |
| COC(=O)c1cccc(NC(=O)NC2CCN(c3ccnc(NCc4ccc(F)cc4)n3)CC2)c1 [TCMDC-133636] | 29.63% |
| COc1ccc(NC(=O)c2ccc(Br)c(C)c2)cc1N1CCN(CCCCc2ccccc2)CC1 [TCMDC-139035] | -7.283% |
